Results as given in PubChem BioAssay (EPA / NIEHS).
Results filed as inconclusive are left out. Activity calls are given as the source filed them. Rule for the calls, unless noted: active = hit-call score of the fitted dose curve at least 0.9, where 1 is the maximum; inactive = score below 0.9.

Columns and labels:
[1] = IUF_NPC1_viability_72hr: Viability Assessment at 72 hours in the Leibniz Research Institute for Environmental Medicine (IUF) Neural Progenitor Cell Proliferation Assay (NPC1) (AID 2284209)
How it was run: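 Three-day continuous exposure of human neural progenitor spheres under EGF/FGF-driven proliferation; cell viability scored by alamar blue signal versus DMSO.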

[2] = CCTE_Mundy_HCI_Cortical_Synap_Neur_Matur_NeuriteSpotCountPerNeuriteLength: CCTE's Synaptogenesis and Neurite Maturation Assay in rat cortical cells for Neurite Spot Count per Neurite Length, Mundy Lab (AID 2284210)
How it was run: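 Read-out: synaptophysin puncta counted along MAP2-stained neurites, normalised to neurite length, by automated high-content imaging. Rat cortical cells; AraC DIV 5; chemical dosing DIV 7; termination DIV 12. DMSO baseline.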

[3] = CCTE_Mundy_HCI_Cortical_Synap_Neur_Matur_BPCount: CCTE's Synaptogenesis and Neurite Maturation Assay in rat cortical cells for Branch Point Count, Mundy Lab (AID 2284211)
How it was run: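 In this multiplexed morphology assay, cortical cells from rat receive chemicals at DIV 7 and are fixed at DIV 12, then immunostained and imaged; branch points are counted, with DMSO as baseline.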

[4] = CCTE_Mundy_HCI_Cortical_NOG_NeuriteCount: CCTE's Neurite Outgrowth Assay in rat cortical cells for Neurite Count, Mundy Lab (AID 2284212);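 note: cells fixed about two days after chemical exposure began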
How it was run: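 Rat cortical primary cells; compound added 2 h post-plating, 1/10 dilution of working solution. Anti-betaIII-tubulin/AF488 ICC; ArrayScan neurite count vs DMSO.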

[5] = CCTE_Mundy_HCI_Cortical_NOG_NeuriteLength: CCTE's Neurite Outgrowth Assay in rat cortical cells for Neurite Length, Mundy Lab (AID 2284213);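 note: neurites imaged about 48 to 50 h after chemical exposure began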
How it was run: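 First, rat primary cortical cells were plated and, 2 h later, given test chemical as a 1/10 dilution. Finally, βIII-tubulin immunostaining enabled automated imaging of neurite length.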

[6] = CCTE_Mundy_HCI_Cortical_Synap_Neur_Matur_NeuriteLength: CCTE's Synaptogenesis and Neurite Maturation Assay in rat cortical cells for Neurite Length, Mundy Lab (AID 2284214)
How it was run: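 DMSO-normalised neurite length, from high-content imaging of anti-MAP2-stained rat cortical cells fixed at DIV 12. Glia were suppressed with AraC (DIV 5) before chemical exposure from DIV 7.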

[7] = CCTE_Mundy_HCI_Cortical_Synap_Neur_Matur_SynapseCount: CCTE's Synaptogenesis and Neurite Maturation Assay in rat cortical cells for Synapse Count, Mundy Lab (AID 2284218)
How it was run: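 Endpoint: synapses/neuron by HCI (synaptophysin puncta on MAP2-labelled neurites, Hoechst nuclei). Rat primary cortical cells, AraC DIV 5, dosed DIV 7, fixed DIV 12; DMSO negative control.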

[8] = CCTE_Mundy_HCI_hN2_NOG_NeuriteCount: CCTE's Neurite Outgrowth Assay in human hN2 cells for Neurite Count, Mundy Lab (AID 2284219; active = hit-call score of the fitted dose curve at least 0.9, where 1 is the maximum)
How it was run: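 In this morphology assay, hNP1-derived neurons received test chemical 2 h post-plating and were fixed two days later in warm paraformaldehyde/sucrose containing Hoechst 33342. Neurites, labelled by rabbit anti-βIII-tubulin (1:800) and Alexa Fluor-488 (1:500), were counted automatically.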

[9] = CCTE_Mundy_HCI_hN2_NOG_NeuriteLength: CCTE's Neurite Outgrowth Assay in human hN2 cells for Neurite Length, Mundy Lab (AID 2284220; active = hit-call score of the fitted dose curve at least 0.9, where 1 is the maximum)
How it was run: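 Read-out is neurite length from high-content imaging of βIII-tubulin/Alexa Fluor-488-labelled neurons, referenced to DMSO controls.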

[10] = CCTE_Mundy_HCI_hN2_NOG_NeuronCount: CCTE's Neurite Outgrowth Assay in human hN2 cells for Neuron Count, Mundy Lab (AID 2284221; active = hit-call score of the fitted dose curve at least 0.9, where 1 is the maximum)
How it was run: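 Read-out is the number of betaIII-tubulin-positive neurons imaged by automated high-content analysis, with DMSO as negative control.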

[11] = CCTE_Mundy_HCI_Cortical_Synap_Neur_Matur_NeuriteCount: CCTE's Synaptogenesis and Neurite Maturation Assay in rat cortical cells for Neurite Count, Mundy Lab (AID 2284222)
How it was run: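 Rat primary cortical cells; AraC added at DIV 5, chemicals dosed with media change at DIV 7 through DIV 12. MAP2/synaptophysin/Hoechst immunostaining, high-content imaging of neurite number; fitted relative to DMSO.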

[12] = CCTE_Mundy_HCI_Cortical_Synap_Neur_Matur_CellBodySpotCount: CCTE's Synaptogenesis and Neurite Maturation Assay in rat cortical cells for Cell Body Spot Count, Mundy Lab (AID 2284223)
How it was run: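 High-content imaging counts synaptophysin puncta on neuronal cell bodies per neuron after MAP2/synaptophysin immunostaining. Rat primary cortical cells, glia arrested with AraC at DIV 5, were exposed DIV 7–12; signal decrease measured against DMSO.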

[13] = CCTE_Mundy_HCI_hNP1_Pro_ResponderAvgInten: CCTE's Proliferation Assay in human neuroprogenitor cells, Mundy Lab (AID 2284224; active = hit-call score of the fitted dose curve at least 0.9, where 1 is the maximum;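 note: human neural progenitor cells hNP1 derived from WA09 embryonic stem cells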)
How it was run: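 Proliferation read as average intensity of BrdU-positive cells, imaged at 26.25 h post-dosing: chemical exposure started after 40–44 h culture, BrdU during final 4 h, paraformaldehyde fixation. Positive-direction fit relative to DMSO.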

[14] = UKN4_HCS_LUHMES_cell_viability: Viability Assessment in the University of Konstanz (UKN) Leist Lab Neurite Outgrowth Assay in human LUHMES cells (UKN4) (AID 2284232)
How it was run: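 Measured in replated, 2-day-differentiated LUHMES cells treated 24 h; stained 30 min with H-33342 and calcein-AM before high-content imaging.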

[15] = UKN2_HCS_IMR90_cell_viability: Viability Assessment in the University of Konstanz (UKN) Leist Lab Neural Crest Cell Migration Assay in human induced IMR90 Pluripotent Stem Cells (UKN2) (AID 2284233);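 note: cells exposed to compound for 24 h after a 24 h migration phase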
How it was run: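 Viability read as calcein-AM fluorescence by high-content imaging, Hoechst co-stain, 30 min. Human iPSC (IMR90) neural crest cells had migrated 24 h into stopper-defined gaps before 24 h chemical exposure. Fitted bidirectionally relative to DMSO.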

[16] = CCTE_Mundy_HCI_Cortical_NOG_BPCount: CCTE's Neurite Outgrowth Assay in rat cortical cells for Branch Point Count, Mundy Lab (AID 2284237);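 note: branch points counted about two days after chemical exposure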
How it was run: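 Measured 50.33 h after dosing, this morphology endpoint uses rat primary cortical cultures labelled for betaIII-tubulin. Branch points are quantified by high-content imaging, with DMSO as negative control and baseline.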

[17] = CCTE_Mundy_HCI_hNP1_Casp3_7: CCTE's Caspase-Glo 3/7 Assay in human neuroprogenitor cells for Apoptosis, Mundy Lab (AID 2284240)
How it was run: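 Luminescent caspase-3/7 readout, 26.5 h post-dose, in human neural progenitor cells from WA09 embryonic stem cells. Cells grew 40–44 h at 37 °C, 5% CO2 before chemical addition. Activity analysed as signal increase over DMSO baseline.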

[18] = CCTE_Mundy_HCI_Cortical_Synap_Neur_Matur_NeuronCount: CCTE's Synaptogenesis and Neurite Maturation Assay in rat cortical cells for Neuron Count, Mundy Lab (AID 2284242; active = hit-call score of the fitted dose curve at least 0.9, where 1 is the maximum;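 note: hits reduce neuron count versus DMSO baseline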)
How it was run: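 Measured at DIV 12: fluorescently labelled neurons (Hoechst nuclei, MAP2) in rat primary cortical cultures, counted by high-content imaging. AraC suppressed glia from DIV 5; DMSO served as negative control.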

[19] = IUF_NPC2a_radial_glia_migration_120hr: Leibniz Research Institute for Environmental Medicine (IUF) 120-hour Neural Progenitor Cell Migration Assay for Radial Glia Migration (NPC2a) (AID 2284298)
How it was run: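 Migration distance in um, sphere core edge to migration-area edge, derived by nuclei-density algorithm from Hoechst images after 120 h compound exposure. Primary hNPC spheres differentiated on poly-D-lysine/laminin in N2 medium, 37C; medium half-replaced day 3.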

[20] = IUF_NPC2a_radial_glia_migration_72hr: Leibniz Research Institute for Environmental Medicine (IUF) 72-hour Neural Progenitor Cell Migration Assay for Radial Glia Migration (NPC2a) (AID 2284299)
How it was run: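 Spheres of human primary neural progenitors migrate on poly-D-lysine/laminin under compound exposure at 37C, 5% CO2. The 72 h radial glia migration distance comes from brightfield images, measured manually.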

[21] = IUF_NPC3_neuronal_differentiation_120hr: Leibniz Research Institute for Environmental Medicine (IUF) 120-hour Neuronal Differentiation Assay (NPC3) (AID 2284301)
How it was run: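 hNPC spheres, PDL/laminin, DMEM/F12 3:1 + 1% N2, 37C, 5% CO2; 7 concentrations + solvent control, 5 d exposure, half-change day 3. Fix 120 h; TUBB3/Hoechst ICC, CNN neuron calling; % neurons vs nuclei, DMSO-normalized.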

[22] = IUF_NPC4_neurite_length_120hr: Leibniz Research Institute for Environmental Medicine (IUF) 120-hour Neuronal Morphology Assay for Neurite Length (NPC4) (AID 2284302)
How it was run: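 hNPC spheres (0.3 mm, fetal brain GW 16-19) on PDL/laminin, DMEM:F12 3:1 + 1% N2, 37C 5% CO2; 7 concs + solvent control, day 0-5, half medium change d3; fix 120 h, TUBB3 ICC, mean neurite length um vs DMSO.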

[23] = IUF_NPC4_neurite_area_120hr: Leibniz Research Institute for Environmental Medicine (IUF) 120-hour Neuronal Morphology Assay for Neurite Area (NPC4) (AID 2284305; active = hit-call score of the fitted dose curve at least 0.9, where 1 is the maximum)
How it was run: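 hNPC spheres on PDL/laminin, N2 medium, 37C/5% CO2; dosed day 0, half-medium refresh day 3; fixed 120 h; TUBB3/Hoechst ICC, high-content imaging; neurite area = mean pixels per neuron (nuclei excluded); DMSO baseline, max 0.1%.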

[24] = IUF_NPC2-5_cytotoxicity_120hr: Cytotoxicity Assessment at 120 hours in the Leibniz Research Institute for Environmental Medicine (IUF) Neural Progenitor Cell Migration and Differentiation Assay (NPC2-5) (AID 2284307; active = hit-call score of the fitted dose curve at least 0.9, where 1 is the maximum)
How it was run: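 Membrane-integrity loss measured as LDH activity in medium supernatant via resazurin-to-resorufin fluorescence after 120 h exposure. hNPC spheres from GW 16-19 fetal cortex differentiated on poly-D-lysine/laminin, 37C, medium half-refreshed day 3; seven concentrations, DMSO max 0.1%.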

[25] = IUF_NPC2-5_cell_number_120hr: Cell Number Assessment at 120 hours in the Leibniz Research Institute for Environmental Medicine (IUF) Neural Progenitor Cell Migration and Differentiation Assay (NPC2-5) (AID 2284308);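 note: count of Hoechst-stained nuclei in migration zone around plated human neural progenitor spheres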
How it was run: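 Counting of all Hoechst-stained nuclei in the migration area at 120 h, versus DMSO control. Primary hNPC spheres differentiated on poly-D-lysine/laminin in N2 medium at 37C, dosed from day 0 (7 concentrations, DMSO ≤0.1%), half-refed day 3.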

[26] = IUF_NPC2-5_viability_120hr: Viability Assessment at 120 hours in the Leibniz Research Institute for Environmental Medicine (IUF) Neural Progenitor Cell Migration and Differentiation Assay (NPC2-5) (AID 2284312)
How it was run: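 Human fetal neural progenitor spheres (0.3 mm) plated on poly-D-lysine/laminin in N2 differentiation medium, exposed 120 h with half-medium refresh at day 3. Viability by alamar blue resazurin fluorescence; 7 concentrations, DMSO max 0.1%.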

Compound: C[n+]1ccc(-c2cc[n+](C)cc2)cc1
- outcome [1]: inactive
- outcome [2]: inactive
- AC50 [3]: 0.947 µM (active)
- AC50 [4]: 29.6 µM (active)
- AC50 [5]: 29.8 µM (active)
- AC50 [6]: 0.966 µM (active)
- AC50 [7]: 1.01 µM (active)
- outcome [8]: inactive
- outcome [9]: inactive
- AC50 [10]: 50 µM (active)
- AC50 [11]: 1.21 µM (active)
- AC50 [12]: 14.4 µM (active)
- AC50 [13]: 85.1 µM (active)
- outcome [14]: inactive
- outcome [15]: inactive
- AC50 [16]: 50 µM (active)
- outcome [17]: inactive
- AC50 [18]: 0.763 µM (active)
- AC50 [19]: 1.98 µM (active)
- outcome [20]: inactive
- outcome [21]: inactive
- outcome [22]: inactive
- outcome [23]: inactive
- outcome [24]: inactive
- outcome [25]: inactive
- outcome [26]: inactive
